High-throughput results as filed in PubChem BioAssay.
TIM10 inh – TIM10 yeast growth inhibition. S. cerevisiae TIM10 strain growth, BacTiter-Glo luminescence, 24 h. AID 463195. actives 1.4% (n = 330,000). inhibition, % at 10 µM;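 active means inhibition of 40% or more at the single tested concentration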;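 further: wild-type TIM10 isogenic control strain grown at permissive 25 °C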
tim23-1 inh – inhibits growth of tim23-1 mutant yeast; AID 463212; S. cerevisiae tim23-1 growth, BacTiter-Glo luminescence, 24 h; inhibition, % at 20 µM; actives 1.3% (n = 330,000);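 active means growth inhibition of the mutant yeast at or above 50%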;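 further: temperature-sensitive mutant grown at 25 °C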
tim10-1 inh – growth inhibitors of tim10-1 mutant yeast; S. cerevisiae tim10-1 ts strain growth, BacTiter-Glo, 24 h; inhibition, % at 20 µM; actives 2.2% (n = 330,000); AID 463190;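 active means inhibition of at least 40%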;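 further: mutant grown at 25 °C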
SKKanGAS inh – blocks kanamycin growth of S. pyogenes SKKanGAS strain; BacTiter-Glo, 6 h; inhibition, % at 7.5 µM; actives 1.3% (n = 300,000);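 active means mean replicate score, as percent of positive control median, at least 50; inconclusive means mean below 50 but one replicate at or above 50; inactive means mean and every replicate below 50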;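 further: strain carries kanamycin resistance gene driven by streptokinase promoter and grows in 40 µg/ml kanamycin; loss of luminescence reflects streptokinase promoter inhibition or plain growth inhibition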
NLRP3 yeast inh – blocks the NALP3 inflammasome reconstituted in yeast; Yeast reconstituted NLRP3/ASC/caspase-1, beta-gal luminescence, 24 h; inhibition, % at 10 µM; actives 0.39% (n = 330,000);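 active means inhibition of 50% or more; inactive means inhibition below 50%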
Numbers stand for hits; i = inactive; ? = inconclusive; nt = no result shown. The list is not random: actives were taken first. Their share in the collection is about 4.6%.

SMILES	TIM10 inh	tim23-1 inh	tim10-1 inh	SKKanGAS inh	NLRP3 yeast inh
CN(Cc1ccccc1)C(=O)COC(=O)c1cc(=O)c2ccccc2o1	i	i	i	nt	i
Cc1ccc2nc(-c3ccc(NS(=O)(=O)c4ccc(F)cc4)cc3)sc2c1	i	i	i	76.1	i
CN(C)/C=C(\C=N\OCc1ccc(Cl)cc1Cl)C(=O)Nc1ccc(Cl)c(Cl)c1	i	i	i	113	i
O=C(Nc1nccs1)c1c(O)c2cccc3c2n(c1=O)CCC3	i	i	i	99.5	i
CC/C(=C\C1CCCCC1)C(NP(=O)(c1ccccc1)c1ccccc1)c1ccccc1 (configuration not stated)	i	i	i	101	i
CCC(C)N(C(=O)Cn1cnc2c1c(=O)n(C)c(=O)n2C)C1CCS(=O)(=O)C1 (configuration not stated)	i	i	i	i	i
O=C(c1cc(COc2ccc(F)cc2F)on1)N1CCN(C2CCCC2)C(=O)C1	i	i	i	i	i
CC(=O)c1ccc(S(=O)(=O)N2CCN(c3nc(-c4cccnc4)nc4ccccc34)CC2)cc1	i	i	i	nt	i
CCCCCCCC(=O)NNC(=O)Cc1ccccc1	i	i	i	i	i
CC(NC(=O)CCNC(=O)c1ccco1)c1ccccc1 (configuration not stated)	i	i	i	i	i
CC(C)Oc1ccc(C(=O)Nc2nc3ccccc3[nH]2)cc1	i	i	i	55	i
O=C(CN1CCN(c2ccc(F)cc2)CC1)Nc1ccc(S(=O)(=O)N2CCOCC2)cc1	i	i	i	i	i
O=C(Nc1ccc(S(=O)(=O)N2CCCC2)cc1)c1cccs1	i	i	i	i	i
COCCCNC(=O)Cn1cnc(C(=O)Nc2ccc(C)c(C)c2)n1	i	i	i	nt	nt
Cn1cccc1-c1cc(C(=O)N/N=C/c2cc(Br)ccc2O)[nH]n1	i	i	i	89.6	i
COc1ccc(-c2nn(-c3ccccc3)cc2/C=C/C(=O)N2CCN(c3ccccn3)CC2)cc1	i	i	i	60.1	i
CC(=O)[C@@]1(O)C(C)CC2C3C=C(C)C4=Cc5c(cnn5-c5ccccc5)C[C@]4(C)C3C(O)C[C@@]21C (some centres not stated)	nt	nt	nt	64	nt
CCn1c(/C=C/c2c(C)[nH]c3ccccc23)nc2ccccc2c1=O	i	i	i	i	i
N#C/C(=C\c1ccc(/C=C(/C#N)c2nn(CCO)c(N)c2C#N)cc1)c1nn(CCO)c(N)c1C#N	i	i	i	67	i
CC(C)(C)C(=O)N1N=C(c2ccc(NS(C)(=O)=O)cc2)CC1c1cccs1 (configuration not stated)	i	i	i	50	i
O=C(CSc1nc(N2CCOCC2)nc(N2CCOCC2)n1)Nc1cccc(C(F)(F)F)c1	i	i	i	54	i
CC1(C)OC(C(O)(c2ccccc2)c2ccccc2)[C@@H](C(O)(c2ccccc2)c2ccccc2)O1 (some centres not stated)	nt	nt	nt	51	nt
O=C(COc1cccc(C(F)(F)F)c1)NCC(c1cccs1)N1CCOCC1 (configuration not stated)	i	i	i	nt	i
CC1CCN(C(=O)CCc2nnc3ccc(N4CCC5(CC4)OCCO5)nn23)CC1	i	i	i	i	i
Cc1c(CCOC(=O)C2C3CC4CC(C3)CC2C4)sc[n+]1CC(=O)c1ccc(Br)cc1 (configuration not stated)	i	i	i	50	i
SMILES	TIM10 inh	tim23-1 inh	tim10-1 inh	SKKanGAS inh	NLRP3 yeast inh
O=C(Nc1ccccc1)NN(C(=O)CCl)c1ccccc1	i	i	i	i	i
Cc1ccc(-c2nnc(COC(=O)c3cccs3)o2)cc1	i	i	i	i	i
CCc1nnc(NC(=O)c2ccc3ccccc3n2)s1	i	i	i	i	i
NS(=O)(=O)c1cccc(NC(=O)C(Cc2ccccc2)NC(=O)c2ccccc2)c1 (configuration not stated)	i	i	i	i	i
CCC(=O)Nc1ccc(Nc2nc(C)c([N+](=O)[O-])c(Nc3ccc(NC(=O)CC)cc3)n2)cc1	i	i	i	66	i
CC(C)C[C@H](NC(=O)N1CC(=O)Nc2ccccc21)C(=O)N[C@H](C(=O)O)c1ccccc1	nt	nt	nt	62.5	nt
COc1ccc(OCC(=O)NNC(=S)NC(=O)c2ccc(Br)o2)cc1	i	i	i	71	i
C=C(C)COc1ccc(-c2n[nH]c(C)c2-c2ccc(OC)cc2)c(O)c1	i	i	i	61	i
COc1ccc(NC(=O)CSc2nc3nc(-c4cccs4)cc(C(F)(F)F)c3c(=O)[nH]2)c(OC)c1	i	i	i	54	i
CC(C)[C@H](NC(=O)N1CC(=O)Nc2ccccc21)C(=O)N[C@@H](Cc1ccccc1)C(=O)O	i	i	i	94.2	i
Oc1ccc(/C=N/n2cc(-c3ccccc3)[nH]c2=S)cc1	i	i	i	i	i
CC(C)c1nc(N2CCCC2)c(C#N)c2c1CCCC2	i	i	i	93.1	i
O=c1[nH]c(CSc2ncnc3sccc23)nc2ccccc12	i	i	i	67.3	i
COc1cc([N+](=O)[O-])cc(/C=N/NC(=O)C(O)(c2ccccc2)c2ccccc2)c1O	i	i	i	98	i
Cc1nn(C2CCS(=O)(=O)C2)c(C)c1CN(C)C(=O)c1ccccc1 (configuration not stated)	i	i	i	nt	i
Oc1ccccc1N=Nc1ccccc1O	nt	nt	nt	58.9	nt
COc1ccccc1C1CCN(C(=O)c2ccc(Cl)cc2)CC1	i	i	i	i	i
COc1cc(C(=O)Nc2scc(-c3ccc(Br)cc3)c2C(=O)O)cc(OC)c1OC	i	i	i	i	i
O=C(O)c1ccc(N2CCc3ccccc32)c([N+](=O)[O-])c1	i	i	i	i	i
COc1ccc(OC)c2sc(N3CCN(C(=O)c4ccc([N+](=O)[O-])s4)CC3)nc12	i	i	i	i	i
Cc1ccc(C(=O)O/N=C(\N)c2ccc(Br)cc2)cc1	i	i	i	i	i
COc1ccc(OC)c(CCNC(=O)C(=O)Nc2ccc3nc4n(c(=O)c3c2)CCCCC4)c1	i	i	i	57	i
COc1ccc(/C=N/NC(=O)c2nc(-c3ccccc3)n(-c3ccccc3)n2)c(O)c1	i	i	i	i	i
Cc1ccc(C(=O)Nc2nnc(-c3ccc(C(C)(C)C)cc3)s2)cc1	i	i	i	i	i
Cc1noc(C)c1COc1ccccc1C(=O)NC1CCC(C)CC1 (configuration not stated)	i	i	i	i	i
SMILES	TIM10 inh	tim23-1 inh	tim10-1 inh	SKKanGAS inh	NLRP3 yeast inh
O=C(Cn1ncn2c(cc3sccc32)c1=O)NC1CCCC1	i	i	i	i	i
CC(=O)OCC1=C(C(=O)O)N2C(=O)[C@@H](NC(=O)Cc3cccs3)[C@H]2SC1	i	i	i	103	i
O=C1c2cccc3c([N+](=O)[O-])ccc(c23)C(=O)N1O	i	i	i	79	i
CCCCC(=O)NC(=S)NNC(=O)c1ccc(OC)cc1	i	i	i	86	i
COC(=O)c1cc(S(=O)(=O)n2nc(C)c(Br)c2C)c(Cl)cc1Cl	i	i	i	72.0	i
N#Cc1ccc(Cl)cc1NC(=O)CSc1nc2nc(-c3cccs3)cc(C(F)(F)F)c2c(=O)[nH]1	i	i	i	55	i
Cc1ccc2cc(C#N)c(N3CCCN(C(=S)NCCCN(C)C)CC3)nc2c1	i	i	i	i	i
C(=C\c1ccccc1)/CSc1nnc(-c2cnccn2)n1Cc1ccco1	i	i	i	i	i
Cc1occc1C(=O)N/N=C/c1ccc(OCc2ccccc2)cc1	i	i	i	i	i
COc1ccc(OCCn2c(NC(=O)c3ccco3)nc3ccccc32)cc1	i	i	i	62	i
